TGFb SMAD3 inh: qHTS for Inhibitors of TGF-b; 1.2% of 410,000 active; HepG2 CAGA-GFP TGF-b/SMAD3 reporter, GFP fluorescence, 18 h; TGF-beta stimulated, 500 pg/mL final; Potency, µM (highest dose often 46.1 µM), without a hit: at the top dose activity, negative = inhibition, hits mostly inhibitors; AID 588855, 2011; also: % is scaled to controls: 0 for no effect and ±100 for the full control effect; nearly all actives have a fitted effect of over 65% in size
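Smad-responsive CAGA-GFP expression was quantified in HEPG2 cells exposed to compounds and 500 pg/mL final TGF-beta for 18 h at 37 degrees C; unstimulated wells defined full inhibition.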
S2 tox: Viability Counterscreen for Primary qHTS for Inhibitors of ATXN expression | S2 cells (HEK-293 line with an ATXN2-luciferase reporter) viability, CellTiter-Fluor protease fluorescence, 24 h | Potency, µM (highest dose often 56.7 µM), actives largely listed as cytotoxic | 0.49% of 400,000 active | AID 651635, 2014; also: nearly all actives have a fitted effect of over 40% in size
HepG2 viability: qHTS for Inhibitors of TGF-b: Cytotox Counterscreen; HepG2 CAGA-GFP viability, ATP luminescence, 18 h; Potency, µM (series often up to 46.1 µM), for the others: top-dose activity change, negative = cytotoxicity, usual class: cytotoxic; 0.76% of 410,000 active
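CellTiter-Glo luminescence gave cytotoxicity after 18 hours at 37 degrees C. The cells were HepG2 CAGA-GFP in 1% FBS DMEM, stimulated with 500 pg/mL TGF-beta after compound addition. %Activity was normalised to no-cell wells (complete cell-killing) and DMSO (no toxicity), and curves were fitted and classified.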
Nrf2 inh: Nrf2 qHTS screen for inhibitors; A549 ARE-Fluc reporter, luciferase luminescence, 18-24 h; AID 504444, 2011; 2.1% of 360,000 active; Potency, µM (highest dose often 46 µM), without a hit: at the top dose activity change, negative = inhibition, hits mostly inhibitors; also: % is scaled to controls: 0 for no effect and ±100 for the full control effect; nearly all actives have a fitted effect of over 60% in size
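In this cell-based qHTS, ARE-driven firefly luciferase in A549 cells reports Nrf2 activity; the luminescent signal after BugLite lysis is the measured value, with a prior CellTiter-Fluor read for cell health.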
ATXN2 expr inh: Primary qHTS for Inhibitors of ATXN expression | HEK-293 ATXN2-luciferase reporter, luminescence, 24 h | Potency, µM (top dose mostly 57 µM), without a hit: top-dose activity change, negative = inhibition, hits mostly inhibitors | 0.72% of 360,000 active | AID 1745845, 2022; also: % is scaled to controls: 0 for no effect and ±100 for the full control effect; nearly all actives have a fitted effect of over 55% in size
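qHTS (up to 57 uM final) was run with 24 h compound exposure of reporter cells at 37 °C. Each well was multiplexed: SteadyGlo luminescence measured ATXN2-luciferase expression after a fluorogenic Gly-Phe-AFC viability readout (25 uM final).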
A549 viability: Nrf2 qHTS screen for inhibitors: counterscreen for cytotoxicity; A549 ARE-Fluc cells, CellTiter-Fluor viability, 18-24 h; Potency, µM (highest dose often 46 µM), for the others: at the highest dose activity change, negative = cytotoxicity, actives largely listed as inhibitors; 0.16% of 390,000 active; also: % is scaled to controls: 0 for no effect and ±100 for the full control effect
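A549 ARE_Fluc cells in 5% FBS OPTI-MEM were exposed to compounds in concentration-response for 18-24 h at 37 deg C. Viability was read by CellTiter-Fluor fluorescence (Ex 405/Em 525) after 30 min, before the luciferase read.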
Starred values were filed as active, the others as inactive; i = inactive; ? = inconclusive; . = not tested or not shown; [ ] = dose if it differs, or a comment. Sampled rows, rich in hits. Any-hit rate of the full collection: about 3.8%. Calls follow the shape of the dose curve; as a rule, active = well fitted curve in the direction sought with a large enough effect; inconclusive = small, poorly fitted or top-dose-only effect, or another doubt; inactive = no such curve, though single readings can be large; an effect the other way counts as inactive or inconclusive. Potency is read from the fitted curve at half-maximal effect.

SMILES	TGFb SMAD3 inh	S2 tox	HepG2 viability	Nrf2 inh	ATXN2 expr inh	A549 viability
CCn1c(C2CC(=O)N(c3ccc(C)c(C)c3)C2)nc2ccccc21 (centres undefined)	-29.3%	?	-33.7%	2.8%	-3.6%	-1.6%
Cc1ccc(NC(=S)N(CCN(C)C)C(C)c2ccco2)cc1Cl (centres undefined)	17.8µM*	i	-9.6%	-13.3%	.	13.9%
O=C(O)Cc1cccc(=O)c(O)c1C(=O)O	-4.6%	i	14.7%	11.8%	3.4%	-1.0%
COc1nc(C#N)nc(N2CCCCC2)n1	-22.7%	.	-25.5%	-26.6%	.	-1.3%
COc1ccc(Nc2cc(C(=O)NCCCN(C)C3CCCCC3)c3ccccc3n2)cc1	-5.0%	?	-28.6%	1.7%	?	-5.6%
Cc1c(C(=O)COC(C)(C)C)[nH]c2ccccc12	4.2%	i	2.6%	.	6.9%	1.5%
CCn1cnc2c(=O)oc3ccc(S(=O)(=O)Nc4ccc(OC)cc4)cc3c21	?	?	-33.1%	2.3%	?	-0.9%
Cc1ccc(CNC(=O)c2cnn(-c3cccc(C)c3)c2C2CCN(C(=O)OC(C)(C)C)CC2)cc1	?	.	-44.3%	18.4µM*	.	-27.2%
Cn1nnnc1Sc1ncnc2scc(-c3ccc4c(=O)ccoc4c3)c12	.	.	.	16.4µM*	.	?
COc1ccc(Cl)cc1NC(=O)c1cccc([N+](=O)[O-])c1O	11.2µM*	?	-19.9%	?	?	?
Cc1ccc2nc(/C(C#N)=C/c3ccc(-c4cccc(Cl)c4)o3)[nH]c2c1	-0.9%	i	8.91µM*	?	?	-12.3%
Cc1ccc(C(=O)NC(=S)N2CCN(C)CC2)cc1	-0.5%	i	10µM*	0.2%	10.3%	-10.0%
C/C(=N\NC(=O)c1nnn(-c2nonc2N)c1CN1CCc2ccccc21)c1ccccc1O	?	?	-83.9%	11.6µM*	.	-13.5%
CCn1cc(C(=O)OCC(=O)OC2CC(C)CCC2C(C)C)c(=O)c2ccc(C)nc21 (centres undefined)	?	i	-93.9%	20.6µM*	-2.1%	?
Cc1cc2c(c(-c3cnccn3)c1)OC(CNC(=O)c1c(F)cccc1Cl)C2 (centres undefined)	.	i	.	.	.	.
O=C(CCC(=O)N1CCc2ccccc2C1)NCCc1ccc(Cl)cc1	-15.1%	i	1.4%	-5.8%	-30.5%	10.6%
O=C(Cn1c2ccccc2c(=O)c2ccccc21)N/N=C/c1ccc(N2CCCC2)c([N+](=O)[O-])c1	-21.0%	.	-50.2%	2.9%	31.6µM*	-11.5%
CC1=C(C#N)C(C)(C)C(C#N)=C(C)N1	-0.6%	i	1.12µM*	.	.	.
COc1ccc(C(C)=O)c(O)c1	.	.	.	.	15.3µM*	.
O=C(N/N=C(\c1ccccc1)c1ccccn1)c1ccccc1Cl	?	?	-47.8%	?	22.4µM*	-29.2%
CN(C)c1ccc(/C=C/c2cc3ccccc3cn2)cc1	11.2µM*	.	-45.0%	.	.	.
CCOc1ccc(CNC(=O)c2cnc3c(C)cccn3c2=O)cc1	-12.5%	i	2.6%	.	9.7%	1.2%
Cc1cnc(NC(=O)CN2CCN(c3ccccn3)CC2)s1	?	?	-22.0%	?	8.91µM*	?
CCOC1=C2CN(S(=O)(=O)c3ccccc3)[C@H](c3ccccc3)C[C@H]2n2c(=O)n(-c3ccccc3)c(=O)n2C1	6.9%	?	2.5%	.	-0.2%	.
Cc1cc(C)cc(NC(=O)c2ccc(S(=O)(=O)NCc3cccnc3)cc2)c1	-12.7%	i	-15.5%	-16.4%	-11.3%	1.1%
SMILES	TGFb SMAD3 inh	S2 tox	HepG2 viability	Nrf2 inh	ATXN2 expr inh	A549 viability
CC1(C)CC2CC(C)(CN2S(=O)(=O)c2ccc(C(=O)Nc3cc(S(=O)(=O)N4CCOCC4)ccc3Cl)cc2)C1 (centres undefined)	16.2%	i	7.8%	?	-4.2%	-4.3%
CC1(O)CC(c2ccc(Cl)cc2)=NN1C(=O)c1ccc(Cl)cc1 (centres undefined)	10µM*	i	-41.0%	-29.3%	.	-3.1%
CCN(CC)S(=O)(=O)c1ccc(OC)c(NC(=O)c2ccc(N3CCCC3=O)cc2)c1	-1.5%	i	1.8%	-0.6%	-1.9%	-6.9%
CCCCCCCCCC[n+]1ccc(/C=C/c2c[nH]c3ccccc23)cc1	259.7%	.	15.8µM*	.	.	.
CN(c1ccccc1)S(=O)(=O)c1cccc(NC(=O)C2=NN(c3ccccc3)C(=O)CC2)c1	?	?	-14.2%	20.6µM*	.	-15.2%
O=C(/C=C/c1ccccc1)NC(NC(=S)Nc1ccc(Cl)cc1Cl)C(Cl)(Cl)Cl (centres undefined)	?	?	-45.3%	20.6µM*	?	?
COc1ccc(CCNC(=O)c2cnn(-c3nccc(-c4ccco4)n3)c2C)cc1	.	i	.	.	.	.
COc1ccc(S(=O)(=O)Nc2cc(C(=O)NC3CCCCCC3)ccc2N2CCOCC2)cc1	5.0%	i	-16.1%	18.4µM*	16.1%	0.8%[1.84 µM]
O=C(CSc1nc2ccccc2c(=O)[nH]1)N1CCN(S(=O)(=O)c2ccccc2)CC1	-10.3%	i	5.3%	-3.8%	-1.3%	19.6%
O=[N+]([O-])c1ccc(Oc2ccc(S(=O)(=O)N3CCOCC3)cc2)cc1	-18.6%	i	-9.0%	25.9µM*	-25.9%	-3.3%
COc1ccc(-c2cc(C)no2)cc1S(=O)(=O)Nc1cccc(C)c1	4.2%	i	1.1%	23.1µM*	-8.8%	-22.9%
CCc1c(C)nc2ncnn2c1N1CCC(C(=O)Nc2cccc(C(C)=O)c2)CC1	20.1%	i	1.1%	.	-7.4%	1.8%
O=C1C(Cl)=C(NCCc2ccccc2)C(=O)c2ccccc21	?	i	-40.6%	2.3%	31.6µM*	-5.0%

Screens deposited in PubChem BioAssay by National Center for Advancing Translational Sciences (NCATS).
